Measurements as given in PubChem BioAssay (NCATS).
Inconclusive results are not listed. Active and inactive are the calls of the source. Unless noted, calls follow the shape of the dose curve; as a rule, active = well fitted curve in the direction sought with a large enough effect; inconclusive = small, poorly fitted or top-dose-only effect, or another doubt; inactive = no such curve, though single readings can be large; an effect the other way counts as inactive or inconclusive.

How the values were obtained:
[1] = Cell Viability - MRC5 (AID 434; calls by dose curve;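 also: potency is read from the fitted curve at half-maximal effect; potency reflects cytotoxicity seen as loss of intracellular ATP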); conditions: MRC5 lung fibroblast viability, qHTS
Method in brief: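 MRC5 normal human lung fibroblasts, 1500 cells/well, exposed to compound for 40 hr at 37 C. Cellular ATP was read by CellTiter-Glo luminescence; data normalized to DMSO and 100 uM tamoxifen, with AC50 from Hill fits.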

[2] = Cell Viability - HUV-EC-C (AID 542); conditions: HUV-EC-C endothelial cell viability, qHTS; series mostly up to 92.2 µM; also: % is scaled to controls: 0 for no effect and ±100 for the full control effect; nearly all actives have a fitted effect of over 35% in size
Method in brief: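 Decrease in cellular ATP, quantified by luciferase luminescence, reflects toxicity in normal human vascular endothelial HUV-EC-C cells given compound for 40 hr in complete culture medium. Values are AC50s from concentration-response curves.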

[3] = Cellular Toxicity (caspase-3) HepG2 (AID 654); conditions: HepG2 caspase-3 activation, luminescence; series mostly up to 92.2 µM;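 also: cells exposed to compound for 16 hours before reading; 0% = DMSO alone and 100% = caspase signal from 100 µM tamoxifen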
Method in brief: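 qHTS, HepG2, 1500 cells/well, complete medium; cpd 16 h 37 °C; Caspase-Glo 3/7, 20 min RT; lum. Norm: DMSO vs 100 uM tamoxifen; AC50 Hill fit.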

[4] = Cellular Toxicity (caspase-3) HUV-EC-C (AID 656); conditions: HUV-EC-C cells, caspase-3 activation (apoptosis); series mostly up to 92.2 µM
Method in brief: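 HUV-EC-C endothelial cells, 1000/well, were pre-incubated 5 hr at 37°C, then exposed to compounds for 16 hr at 37°C. Caspase-Glo 3/7 luminescence was read after 20 min at room temperature. AC50 came from Hill fits, normalized to DMSO and 100 uM tamoxifen.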

[5] = Cellular Toxicity (caspase-3) SHSY5Y (AID 657); conditions: SH-SY5Y caspase-3 activation; series mostly up to 91.7 µM
Method in brief: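 SH-SY5Y human neuroblastoma cells (1500/well) were treated with compounds for 16 h at 37 °C, then Caspase-Glo 3/7 luminescence was read after 1 h at room temperature. Data normalized to DMSO and 10 uM staurosporine; AC50 from Hill fits.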

[6] = Cellular Toxicity (caspase-3) Mesangial (AID 660); conditions: mesangial cells, normalized: DMSO 0%, 100 µM tamoxifen 100%; series mostly up to 91.7 µM;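 also: combined caspase 3 and 7 activity read by Caspase-Glo luminescence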
Method in brief: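 Concentration-response qHTS: compound-induced rise in caspase 3/7 luminescence in human mesangial cells after 16 h, normalized to DMSO and 100 uM tamoxifen controls.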

[7] = Cellular Toxicity (caspase-3) SK-N-SH (AID 661); conditions: SK-N-SH caspase-3 activation, qHTS, DMSO as zero, staurosporine as full; series mostly up to 91.7 µM
Method in brief: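 Caspase 3/7 activation is measured as a luminescence increase from aminoluciferin released by substrate cleavage in SK-N-SH cells after 16 hr compound treatment; values are AC50 from concentration-response curves.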

[8] = Cellular Toxicity (caspase-3) H-4-II-E (AID 663); conditions: H-4-II-E rat hepatoma; Potency: caspase-3 activation; series mostly up to 92.2 µM;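 also: cells exposed to compound for 16 hr before readout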
Method in brief: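 Rat hepatoma H-4-II-E cells (1500/well) plated 5 hr, then exposed to compound titrations for 16 hr at 37 °C. Caspase-Glo 3/7 luminescence read after 20 min at RT; data normalized to DMSO and 100 uM tamoxifen, AC50 from Hill fits.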

[9] = Cellular Toxicity (caspase-3) N2a (AID 665); conditions: N2a cells, luminescence, normalized: DMSO 0%, 10 µM staurosporine 100%; series mostly up to 92.2 µM;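 also: compound exposure lasted 16 h at 37 °C before readout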
Method in brief: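 Plated mouse neuroblastoma N2a cells received titrated compounds for 16 h in complete medium. Caspase activity was then detected with a peptide-aminoluciferin luminescent reagent.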

[10] = Cellular Toxicity (caspase-3) NIH 3T3 (AID 666); conditions: NIH 3T3 caspase-3 activation, apoptosis/toxicity, 0% DMSO, 100% is 100 µM tamoxifen; series mostly up to 92.2 µM;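 also: caspase signal read after 16 h compound exposure; 0% = DMSO basal and 100% = 100 µM tamoxifen stimulation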
Method in brief: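 Concentration-response qHTS in NIH 3T3 mouse fibroblasts scores caspase-3/7 activation as rising luminescence after 16 hr compound exposure. Signals are scaled between DMSO-only and 100 uM tamoxifen.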

[11] = Cellular Toxicity (caspase-3) Renal Proximal Tubule (AID 667); conditions: renal proximal tubule cells, primary cells freshly taken from rat; Potency: caspase-3 activation; series mostly up to 91.7 µM;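 also: cells exposed to compound for 16 hours at 37 °C before detection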
Method in brief: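 Primary rat proximal tubule cells, 1000/well, 5 h plating at 37 °C, then compound 16 h at 37 °C. Caspase-Glo 3/7 reagent, 1 h RT, luminescence. Normalized to DMSO (basal) and 10 uM staurosporine (100%); Hill-fit AC50.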

[12] = MultiTox-Fluor Cytotoxicity Assay - LYMP1-001 - Dead Cells (AID 946); conditions: LYMP1-001 lymphoblastoid cells, dead-cell protease fluorescence; series mostly up to 92.2 µM;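 also: 0% = DMSO and 100% = tetraoctylammonium bromide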
Method in brief: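 LYMP1-001 lymphoblastoid cells (2500/well) treated 16 h at 37 C. Dead-cell protease cleavage of bis-AAF-R110 read at Ex/Em 485/520. Normalized to DMSO and 15 uM tetraoctylammonium bromide; AC50 from Hill fits.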

[13] = MultiTox-Fluor Cytotoxicity Assay - LYMP1-003 - Dead Cells (AID 961); conditions: LYMP1-003 lymphoblastoid cells, dead-cell protease fluorescence; series mostly up to 92.2 µM;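 also: 0% = DMSO and 100% = tetraoctylammonium bromide; nearly all actives have a fitted effect of over 70% in size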
Method in brief: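 LYMP1-003 human lymphoblastoid cells (2500/well) exposed to compound 16 h at 37 C in complete medium; dead-cell protease read with bis-AAF-R110 fluorescence (Ex/Em 485/520) after 60 min at room temperature. Normalized to DMSO and 15 uM tetraoctylammonium bromide; AC50 from Hill fit.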

[14] = MultiTox-Fluor Cytotoxicity Assay - LYMP1-003 - Live Cells (AID 962); conditions: LYMP1-003 lymphoblastoid cells, MultiTox-Fluor live-cell protease fluorescence; series mostly up to 92.2 µM;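 also: 0% = DMSO only and full loss = 92 µM tetraoctylammonium bromide; cytotoxic hits lower the live-cell protease signal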
Method in brief: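 Cells plated at 2500 per well and incubated 5 hr; compounds added and incubated 16 hr at 37 C; MultiTox-Fluor reagent added for 60 min at room temperature; fluorescence of liberated AFC measured at 405/510 nm.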

[15] = Cell Viability - LYMP1-003 - Assay at 24 hr (AID 963); conditions: LYMP1-003 lymphoblastoid cell viability; series mostly up to 92.2 µM;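 also: plate controls were DMSO only for no effect and tetraoctylammonium bromide positive control for full effect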
Method in brief: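 Acute toxicity in LYMP1-003 lymphoblastoid cells: 24 hr compound treatment at 37 C, ATP measured with CellTiter-Glo after 30 min at room temperature. AC50 derived by fitting the Hill equation to qHTS titrations.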

[16] = Cell Viability - LYMP1-002 - Assay at 24 hr (AID 993); conditions: LYMP1-002 lymphoblastoid cells viability; series mostly up to 92.2 µM; also: % is scaled to controls: 0 for no effect and ±100 for the full control effect
Method in brief: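 qHTS, LYMP1-002 lymphoblastoid, 24 h cpd, 37 C, CellTiter-Glo ATP luminescence; AC50 via Hill eq.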

[17] = qHTS Assay for Identification of Small Molecule Inducers of Hypoxia Response (AID 2120; active = well fitted curve in the direction sought with a large enough effect in the signal ratio, with a control signal flat, not every such curve was filed as active; the % refers to the signal ratio; also: 0% is about no effect); conditions: hypoxia response reporter cells, beta-lactamase ratio readout; series mostly up to 104 µM
Method in brief: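 Induction of beta-lactamase reporter activity was measured in CellSensor HRE-bla ME-180 cells after 17 h compound treatment at 37 degrees C, using CCF4 substrate and the 460nm/530nm emission ratio to derive AC50 values.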

[18] = molecular target: Peroxisome proliferator-activated receptor alpha (Homo sapiens) (UniProt Q07869); assay: qHTS assay for small molecule agonists of the peroxisome proliferator-activated receptor alpha (PPARalpha) signaling pathway (AID 651778); conditions: PathHunter PPARalpha complementation, chemiluminescence, 6 h; max response: active compounds read high; also: % of control where 0% means no effect
Method in brief: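 Enzyme-fragment complementation assay in which ligand-bound PPARalpha translocates and forms an active enzyme that generates chemiluminescence. Cells were plated overnight, exposed to compound for 6 hr at 37 C, and then given detection reagent for 60 min at room temperature.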

[19] = qHTS assay for small molecule agonists of the antioxidant response element (ARE) signaling pathway measured by Nrf2-dependant transcriptional activity - cell viability counter screen (AID 720653; active = well fitted curve in the direction sought with a large enough effect in the repeat runs; an effect the other way counts as inactive or inconclusive; also: % is scaled to controls: 0 for no effect and ±100 for the full control effect); conditions: ARE-bla HepG2 viability, CellTiter-Glo ATP luminescence, 16 h; max response: active compounds read low
Method in brief: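 ARE-bla HepG2 cells treated with compounds for 16 h at 37C; this counter screen measures viability as intracellular ATP by CellTiter-Glo luminescence after 30 min at room temperature.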

[20] = qHTS assay for cell viability of the p53RE-bla HCT-116 cell line (AID 743292); conditions: p53RE-bla HCT-116 viability, ATP luminescence, 16 h; series mostly up to 95 µM; also: % is scaled to controls: 0 for no effect and ±100 for the full control effect; nearly all actives have a fitted effect of over 55% in size
Method in brief: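 After plating at 4,000 cells per well and a 5 h rest at 37 C, HCT-116 cells carrying p53RE-bla received test chemicals in DMSO. Sixteen hours later at 37 C, CellTiter-Glo was added and luminescence recorded following 30 min at room temperature.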

Peroxisome proliferator-activated receptor alpha (Homo sapiens), sequence (Q07869 whole entry, looked up, the tested form may be a part): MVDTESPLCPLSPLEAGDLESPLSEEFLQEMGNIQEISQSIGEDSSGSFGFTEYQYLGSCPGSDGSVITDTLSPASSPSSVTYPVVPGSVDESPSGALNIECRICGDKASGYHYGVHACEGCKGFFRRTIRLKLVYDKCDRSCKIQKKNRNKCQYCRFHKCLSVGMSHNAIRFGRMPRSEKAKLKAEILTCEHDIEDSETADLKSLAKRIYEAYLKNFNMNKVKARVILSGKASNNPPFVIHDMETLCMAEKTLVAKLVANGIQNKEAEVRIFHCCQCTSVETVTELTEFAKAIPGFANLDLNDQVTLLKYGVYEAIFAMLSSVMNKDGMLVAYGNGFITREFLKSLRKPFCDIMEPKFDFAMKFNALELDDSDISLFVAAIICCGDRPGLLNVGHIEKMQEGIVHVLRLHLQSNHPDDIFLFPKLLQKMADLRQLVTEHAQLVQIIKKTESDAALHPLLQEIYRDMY

Clc1nc2ccccc2nc1Cl
inactive: Potency [1] > 92 µM | Potency [2] | Potency [3] | Potency [4] | Potency [5] | outcome [6] | outcome [7] | Potency [8] | outcome [9] | outcome [10] | Potency [11] | Potency [12] | Potency [13] | Potency [14] | Potency [15] | Potency [16] | Potency [17] | max response [18] 0.306% | max response [19] 0.874% | Potency [20]

O=C(OCC1CO1)C1CCCCC1C(=O)OCC1CO1 (stereo not given)
inactive: Potency [1] > 92 µM | Potency [2] | Potency [3] | Potency [4] | Potency [5] | outcome [6] | outcome [7] | Potency [8] | outcome [9] | outcome [10] | Potency [11] | Potency [12] | Potency [14] | Potency [15] | Potency [16] | Potency [17] | max response [18] 11.4% | max response [19] 4.68% | Potency [20]

O=CC(=O)c1ccccc1
inactive: Potency [1] > 92 µM | Potency [2] | Potency [3] | Potency [4] | Potency [5] | outcome [6] | outcome [7] | Potency [8] | outcome [9] | outcome [10] | Potency [11] | Potency [12] | Potency [14] | Potency [15] | Potency [16] | Potency [17] | max response [18] -2.48% | max response [19] -2.84% | Potency [20]

Cc1cc2nc(N)sc2cc1C
inactive: Potency [1] > 92 µM | Potency [3] | Potency [4] | Potency [5] | outcome [6] | outcome [7] | Potency [8] | outcome [9] | Potency [12] | Potency [13] | Potency [14] | Potency [15] | Potency [16] | Potency [17] | max response [18] -4.39% | max response [19] -19.7% | Potency [20]
